Inconclusive results are not listed. The source made the active and inactive calls. Unless noted, calls follow the shape of the dose curve; as a rule, active = well fitted curve in the direction sought with a large enough effect in the repeat runs; inconclusive = weak or mixed curves; inactive = no such curve, though single readings can be large; an effect the other way counts as inactive or inconclusive.
Experiments:
[1] = molecular target: Retinoic acid receptor RXR-alpha (Homo sapiens) (UniProt P19793); assay: qHTS assay to identify small molecule agonists of the RXR signaling pathway (AID 1159527; calls by dose curve; also: nearly all actives have a fitted effect of over 35% in size)
Chain of Retinoic acid receptor RXR-alpha (Homo sapiens) (P19793 whole entry, looked up): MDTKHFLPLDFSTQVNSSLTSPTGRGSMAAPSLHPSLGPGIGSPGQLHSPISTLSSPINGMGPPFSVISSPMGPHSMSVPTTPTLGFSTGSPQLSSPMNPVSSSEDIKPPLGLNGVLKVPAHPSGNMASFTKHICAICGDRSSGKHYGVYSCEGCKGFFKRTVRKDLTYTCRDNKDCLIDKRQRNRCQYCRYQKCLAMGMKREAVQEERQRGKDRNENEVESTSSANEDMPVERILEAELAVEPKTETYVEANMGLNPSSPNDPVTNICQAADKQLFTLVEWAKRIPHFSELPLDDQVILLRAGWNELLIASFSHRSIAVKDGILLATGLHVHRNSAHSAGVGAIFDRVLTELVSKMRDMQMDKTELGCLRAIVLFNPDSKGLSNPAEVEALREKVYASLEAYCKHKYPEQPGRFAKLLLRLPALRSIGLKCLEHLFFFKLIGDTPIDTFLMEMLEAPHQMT
How it was run: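 Read-out: beta-lactamase FRET ratio (405 nm excitation, 460 and 530 nm emission) after 2 hr substrate loading at room temperature. Cells were RXR-alpha-UAS-bla HEK 293T treated with compounds for 16 hr in 2% charcoal-stripped FBS medium.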

[2] = qHTS assay to identify small molecule agonists of the RXR signaling pathway - cell viability counter screen (AID 1159529); also: series mostly up to about 77 µM; nearly all actives have a fitted effect of over 50% in size
How it was run: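 HEK 293T RXRa-bla cells, 2% CS-FBS; 5 h settle; cpd 16 h 37 C, 5% CO2; CellTiter-Glo 30 min RT, luminescence. Tetraoctyl ammonium bromide as positive control.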

[3] = qHTS assay to identify small molecule agonists of the retinoic acid receptor (RAR) signaling pathway (AID 1159553)
How it was run: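 Activation of retinol signaling was monitored via a RARE luciferase reporter in C3RL4 cells. After 6 hr compound treatment at 37 C, detection reagent was added for 30 min at room temperature before luminescence reading.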

[4] = qHTS assay to identify small molecule antagonists of the estrogen related receptor (ERR) signaling pathway from Tox21 library - cell viability counter screen (AID 1224834); also: nearly all actives have a fitted effect of over 30% in size
How it was run: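 CellTiter-Fluor fluorescence measured; ERR cells; 17.5 h compound incubation at 37 C; 30 min reagent step.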

[5] = molecular target: Luciferin 4-monooxygenase (Photinus pyralis) (UniProt P08659); assay: qHTS assay to identify small molecule inhibitors of firefly luciferase (AID 1224835); also: series mostly up to about 120 µM; nearly all actives have a fitted effect of over 25% in size
Chain of Luciferin 4-monooxygenase (Photinus pyralis) (P08659 whole entry, looked up): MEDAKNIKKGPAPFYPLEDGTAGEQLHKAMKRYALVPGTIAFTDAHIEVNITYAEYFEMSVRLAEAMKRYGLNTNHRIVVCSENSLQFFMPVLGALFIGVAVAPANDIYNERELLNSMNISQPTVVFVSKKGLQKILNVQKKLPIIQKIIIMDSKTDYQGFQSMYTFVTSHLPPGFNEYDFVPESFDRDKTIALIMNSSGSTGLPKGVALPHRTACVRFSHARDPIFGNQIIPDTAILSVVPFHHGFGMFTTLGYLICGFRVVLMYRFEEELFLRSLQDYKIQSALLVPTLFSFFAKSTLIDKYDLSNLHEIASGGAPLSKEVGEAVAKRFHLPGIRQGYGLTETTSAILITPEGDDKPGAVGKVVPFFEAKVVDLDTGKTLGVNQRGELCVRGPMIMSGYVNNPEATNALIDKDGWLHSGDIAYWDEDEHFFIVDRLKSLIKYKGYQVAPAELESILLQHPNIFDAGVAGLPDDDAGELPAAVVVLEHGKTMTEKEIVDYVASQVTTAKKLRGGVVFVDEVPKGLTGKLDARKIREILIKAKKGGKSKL
How it was run: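 Quantitative HTS format; KM concentrations of both substrates. Purified P. pyralis FLuc activity quantified from luminescence images.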

[6] = qHTS assay to identify small molecule agonists of the constitutive androstane receptor (CAR) signaling pathway - cell viability counter screen (AID 1224836); also: series mostly up to about 92 µM; nearly all actives have a fitted effect of over 45% in size
How it was run: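 HepG2-CYP2B6-hCAR, 2500 cells/well, 4 h pre-incubation; cpd 15 conc + PK11195 0.75 uM final; 23 h, 37 C/5% CO2; CellTiter-Fluor, fluorescence.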

[7] = qHTS assay to identify small molecule antagonists of the constitutive androstane receptor (CAR) signaling pathway - cell viability counter screen (AID 1224837); also: series mostly up to about 92 µM; nearly all actives have a fitted effect of over 45% in size
How it was run: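 Using CellTiter-Fluor, viability is scored in HepG2 cells stably carrying hCAR and a 2.2kb CYP2B6 reporter after 23 hr compound exposure across 15 concentrations, with CITCO present at 50 nM.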

[8] = molecular target: Nuclear receptor subfamily 1 group I member 3 (Homo sapiens) (UniProt Q14994); assay: qHTS assay to identify small molecule antagonists of the constitutive androstane receptor (CAR) signaling pathway (AID 1224838);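 also: HepG2 cells stably expressing hCAR with CYP2B6 luciferase reporter stimulated by CITCO; nearly all actives have a fitted effect of over 40% in size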
Chain of Nuclear receptor subfamily 1 group I member 3 (Homo sapiens) (Q14994 whole entry, looked up): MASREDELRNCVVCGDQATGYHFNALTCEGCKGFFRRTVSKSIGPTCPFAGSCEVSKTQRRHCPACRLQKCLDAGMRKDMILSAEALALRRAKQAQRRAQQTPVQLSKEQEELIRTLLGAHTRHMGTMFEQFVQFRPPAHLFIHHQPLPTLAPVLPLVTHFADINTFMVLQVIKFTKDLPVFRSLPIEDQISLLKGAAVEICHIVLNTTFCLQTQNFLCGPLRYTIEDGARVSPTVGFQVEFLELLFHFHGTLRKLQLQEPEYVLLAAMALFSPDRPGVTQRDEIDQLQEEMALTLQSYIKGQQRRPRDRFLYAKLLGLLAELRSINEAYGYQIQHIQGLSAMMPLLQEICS
How it was run: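 Reporter luminescence was quantified after 24 h exposure of hCAR/CYP2B6-2.2kb double-stable HepG2 cells to compounds at 15 concentrations in the presence of 50 nM CITCO final.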

[9] = molecular target: Nuclear receptor subfamily 1 group I member 3 (Homo sapiens) (UniProt Q14994); assay: qHTS assay to identify small molecule agonists of the constitutive androstane receptor (CAR) signaling pathway (AID 1224839);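 also: HepG2 cells stably carrying human CAR and a CYP2B6 luciferase reporter; series mostly up to about 92 µM; nearly all actives have a fitted effect of over 15% in size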
How it was run: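 HepG2-CYP2B6-hCAR cells, 2500/well, 4 h pre-incubation; compounds 15 conc.; PK11195 0.75 uM final; 24 h, 37 C/5% CO2; ONE-Glo luciferase read.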

[10] = qHTS assay to identify small molecule antagonists of the estrogen related receptor signaling pathway with the pleiotropic PPARgamma coactivator (PGC) from Tox21 10K library - cell viability counter screen (AID 1224840; active = well fitted cell-killing curve with a large enough effect in the repeat runs, not every such curve was filed as active; also: nearly all actives have a fitted effect of over 40% in size)
How it was run: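 Here the PGC/ERR cells serve as a cytotoxicity control: they are exposed to compounds for 17.5 hours at 37 C, and live-cell signal is quantified using CellTiter-Fluor fluorescence.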

[11] = molecular target: Thyrotropin receptor (Homo sapiens) (UniProt P16473); assay: qHTS assay to identify small molecule agonists of the thyroid stimulating hormone receptor (TSHR) signaling pathway (AID 1224843; calls by dose curve; also: nearly all actives have a fitted effect of over 45% in size)
Chain of Thyrotropin receptor (Homo sapiens) (P16473 whole entry, looked up): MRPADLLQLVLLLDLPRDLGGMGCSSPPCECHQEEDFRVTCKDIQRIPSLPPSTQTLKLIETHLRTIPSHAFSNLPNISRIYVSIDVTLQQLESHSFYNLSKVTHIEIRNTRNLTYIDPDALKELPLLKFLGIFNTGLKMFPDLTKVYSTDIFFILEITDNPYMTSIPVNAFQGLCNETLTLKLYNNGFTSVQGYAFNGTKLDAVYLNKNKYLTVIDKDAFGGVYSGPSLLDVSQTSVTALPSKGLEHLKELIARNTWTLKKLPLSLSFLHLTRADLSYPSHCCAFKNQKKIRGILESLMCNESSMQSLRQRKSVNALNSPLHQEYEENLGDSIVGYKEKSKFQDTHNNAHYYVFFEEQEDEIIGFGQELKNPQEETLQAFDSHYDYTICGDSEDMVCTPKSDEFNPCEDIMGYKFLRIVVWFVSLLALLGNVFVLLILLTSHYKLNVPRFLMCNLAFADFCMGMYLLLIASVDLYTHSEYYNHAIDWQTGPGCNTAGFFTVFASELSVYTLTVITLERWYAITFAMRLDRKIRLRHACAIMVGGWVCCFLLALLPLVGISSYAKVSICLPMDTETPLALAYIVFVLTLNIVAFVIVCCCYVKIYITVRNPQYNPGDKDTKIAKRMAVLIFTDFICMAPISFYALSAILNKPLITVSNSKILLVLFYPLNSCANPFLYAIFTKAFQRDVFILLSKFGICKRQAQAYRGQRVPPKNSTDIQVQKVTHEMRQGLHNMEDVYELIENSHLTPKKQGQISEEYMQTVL
How it was run: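 Cell line HEK293 with TSHR; density 800/well. Exposure 30 min RT. Readout HTRF cAMP (cAMP-d2/anti-cAMP-cryptate), 1 h RT before reading.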

[12] = qHTS assay to identify small molecule agonists of the hypoxia (HIF-1) signaling pathway - cell viability counter screen (AID 1224844; calls by dose curve; also: nearly all actives have a fitted effect of over 50% in size)
How it was run: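 Multiplexed with the HRE beta-lactamase assay, this viability read used CellTiter-Glo luminescence (30 min, RT) on HRE-bla ME-180 cells treated 17 hrs with compounds in 0.5% dialyzed FBS medium.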

[13] = qHTS assay to identify small molecule agonists of H2AX (AID 1224845; active = well fitted activation curve with a large enough effect in the signal ratio in the repeat runs, not every such curve was filed as active; the % refers to the signal ratio)
How it was run: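 Wild-type CHO-K1 cells plated overnight, then exposed 3 hr at 37C to compounds at 15 concentrations (0.76% DMSO). Lysed, then HTRF anti-pH2AX(S139)-cryptate/anti-H2AX-d2 detection after 24 hr at room temperature; emissions 665 and 620 nm.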

[14] = qHTS assay to identify small molecule agonists of the hypoxia (HIF-1) signaling pathway (AID 1224846; active = well fitted activation curve with a large enough effect in the signal ratio in the repeat runs, not every such curve was filed as active; the % refers to the signal ratio)
How it was run: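 Hypoxia-pathway activation was scored as increased beta-lactamase from an HRE-controlled reporter in ME-180 cells; plated at 2,000 cells per well with 0.5% dialyzed FBS, they were exposed 17 hrs to compounds and then given CCF4-AM.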

[15] = qHTS assay to identify small molecule agonists of H2AX - cell viability counter screen (AID 1224847; calls by dose curve; also: top concentration of the series differs between compounds; nearly all actives have a fitted effect of over 30% in size)
How it was run: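 Cells plated first: CHO-K1, 1000 per well in 10% FBS medium, incubated overnight at 37C. Then 15-point compound titration added (final DMSO 0.76%) for 3 hr. Finally CellTiter-Glo added and luminescence read.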

[16] = qHTS assay to identify small molecule antagonists of the retinoic acid receptor (RAR) signaling pathway (AID 1159552; also: nearly all actives have a fitted effect of over 50% in size)
How it was run: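 Cells of the C3RL4 line were seeded, incubated overnight, then dosed with compounds in DMSO followed immediately by retinol (1 uM final). Six hours later luciferase detection reagent went in; signal was measured after 30 min at RT.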

[17] = qHTS assay to identify small molecule antagonists of the estrogen related receptor signaling pathway with the pleiotropic PPARgamma coactivator (PGC) from Tox21 10K library (AID 1224841; call rule not given here; also: series mostly up to about 92 µM; actives are mostly falling curves and most rising ones were filed inactive; nearly all actives have a fitted effect of over 50% in size)
How it was run: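 Each well held 2,000 PGC/ERR cells, pre-incubated six hours (37 C, 5% CO2). Test substances in DMSO were added by pin tool and left for 18 h at 37 C before luciferase detection by One-Glo.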

[18] = qHTS assay to identify small molecule agonists of the estrogen related receptor signaling pathway with the pleiotropic PPARgamma coactivator (PGC) from Tox21 10K library (AID 1224842); also: nearly all actives have a fitted effect of over 15% in size
How it was run: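 PGC/ERR reporter cells (NTP line) were seeded 2,000 per well, rested 6 h at 37 C/5% CO2, then pin-dosed with compounds in DMSO for 18 h at 37 C; luciferase read by One-Glo luminescence after 30 min at room temperature.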

[19] = qHTS assay to identify small molecule antagonists of the estrogen related receptor (ERR) signaling pathway from Tox21 library (AID 1224848); also: nearly all actives have a fitted effect of over 50% in size
How it was run: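 Screening used an ERR reporter line supplied by NTP, exposed for 18 h at 37 C to library compounds delivered in DMSO. Signal was luciferase luminescence developed with ONE-Glo at room temperature for 30 min.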

[20] = qHTS assay to identify small molecule antagonists of the retinoid acid receptor (RAR) signaling pathway - cell viability counter screen (AID 1159551); also: nearly all actives have a fitted effect of over 35% in size
How it was run: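 Seed C3RL4 cells; next day add compound, then retinol to 1 uM final; incubate 6 h at 37 C; add CellTiter-Glo; read luminescence after 30 min at RT.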
% is scaled to controls: 0 for no effect and ±100 for the full control effect.

CCN(CC)CCN
inactive: Potency [1] | outcome [2] | Potency [3] | outcome [4] | Potency [5] | outcome [6] | outcome [7] | Potency [8] | Potency [9] | outcome [10] | outcome [11] | outcome [12] | outcome [13] | outcome [14] | outcome [15]

Cn1nnc2c(C(N)=O)ncn2c1=O
inactive: Potency [1] | outcome [2] | outcome [16] | Potency [3] | outcome [4] | Potency [5] | outcome [6] | Potency [8] | Potency [9] | outcome [17] | outcome [18] | outcome [12] | outcome [14] | outcome [15] | Potency [19]

C=CCSSCCC
inactive: Potency [1] | outcome [2] | outcome [16] | Potency [3] | outcome [4] | Potency [5] | outcome [6] | outcome [7] | Potency [8] | Potency [9] | outcome [10] | outcome [11] | outcome [12] | outcome [13] | outcome [14] | outcome [15]

CC(=O)c1cc(C)oc1C
inactive: Potency [1] | outcome [2] | outcome [16] | Potency [3] | outcome [4] | Potency [5] | outcome [6] | outcome [7] | Potency [8] | Potency [9] | outcome [10] | outcome [12] | outcome [13] | outcome [14] | outcome [15]

COC(=O)c1cccc(Cl)c1
inactive: Potency [1] | outcome [2] | outcome [16] | Potency [3] | outcome [4] | Potency [5] | outcome [6] | outcome [7] | Potency [8] | Potency [9] | outcome [10] | outcome [11] | outcome [12] | outcome [13] | outcome [14] | outcome [15]

COc1nc(N)nc2nc[nH]c12
inactive: Potency [1] | outcome [2] | Potency [3] | outcome [4] | Potency [5] | outcome [6] | Potency [8] | Potency [9] | outcome [10] | outcome [18] | outcome [12] | outcome [13] | outcome [14] | outcome [15] | Potency [19]

CC(C)C[C@@H]1[C@H](c2ccccc2)OC(=O)N1CCCN1CCCCCC1
inactive: outcome [2] | outcome [20] | outcome [16] | Potency [3] | outcome [4] | Potency [5] | outcome [6] | outcome [7] | Potency [8] | Potency [9] | outcome [10] | outcome [17] | outcome [18] | outcome [12] | outcome [13] | outcome [14] | outcome [15] | Potency [19]

Nc1nc(-c2ccccc2)c(Br)c(=O)[nH]1
inactive: outcome [2] | outcome [20] | outcome [16] | Potency [3] | outcome [4] | Potency [5] | outcome [6] | outcome [7] | Potency [8] | Potency [9] | outcome [10] | outcome [18] | outcome [12] | outcome [13] | outcome [14] | outcome [15] | Potency [19]

CC(N)CCCC(C)(C)O (stereo not given)
inactive: Potency [1] | outcome [2] | outcome [16] | Potency [3] | outcome [4] | Potency [5] | outcome [6] | outcome [7] | Potency [8] | Potency [9] | outcome [10] | outcome [11] | outcome [12] | outcome [13] | outcome [15]

CN1CCOC(c2ccccc2)c2ccccc2C1 (stereo not given)
inactive: Potency [1] | outcome [2] | outcome [16] | Potency [3] | outcome [4] | Potency [5] | outcome [6] | outcome [7] | Potency [8] | Potency [9] | outcome [10] | outcome [11] | outcome [12] | outcome [13] | outcome [15]

CN(C)CCOC(=O)C(c1ccccc1)C1(O)CCCC1 (stereo not given)
inactive: Potency [1] | outcome [2] | outcome [16] | Potency [3] | outcome [4] | Potency [5] | outcome [6] | outcome [7] | Potency [8] | Potency [9] | outcome [10] | outcome [12] | outcome [13] | outcome [15]

CCO
inactive: Potency [1] | outcome [2] | Potency [3] | outcome [4] | Potency [5] | outcome [6] | outcome [7] | Potency [8] | Potency [9] | outcome [10] | outcome [12] | outcome [13] | outcome [14] | outcome [15]

CCc1occc(=O)c1O
inactive: Potency [1] | outcome [2] | outcome [16] | Potency [3] | outcome [4] | Potency [5] | outcome [6] | outcome [7] | Potency [8] | Potency [9] | outcome [10] | outcome [11] | outcome [12] | outcome [13] | outcome [14] | outcome [15]

C=C(C)[C@@H]1CC=C(C)CC1
inactive: Potency [1] | outcome [2] | outcome [20] | outcome [4] | Potency [5] | outcome [6] | outcome [7] | Potency [8] | Potency [9] | outcome [10] | outcome [12] | outcome [13] | outcome [14] | outcome [15]

CCn1cc(C(=O)O)c(=O)c2cnc(N3CCCC3)nc21
inactive: activation [1] 0.584% [at 6.98 µM] | activity change, negative = cytotoxicity [2] -1.74% [at 6.97 µM] | activity, negative = inhibition [16] 5.14% [at 8.39 µM] | activation [3] 1.53% [at 8.36 µM] | viability change, negative = cytotoxic [4] 0.102% [at 8.39 µM] | activity change, negative = inhibition [5] 2.85% [at 10.5 µM] | viability change, negative = cytotoxic [6] 6.12% [at 8.39 µM] | activity change, negative = cytotoxicity [7] 1.8% [at 8.39 µM] | activity, negative = inhibition [8] -3.92% [at 8.39 µM] | activation [9] -0.437% [at 8.39 µM] | viability change, negative = cytotoxic [10] 1.85% [at 8.39 µM] | activation [11] -1.79% [at 8.39 µM] | activity change, negative = cytotoxicity [12] 0.904% [at 6.97 µM] | activation (H2AX phosphorylation) [13] 0.23% [at 14 µM] | activity change, negative = cytotoxicity [15] -5.46% [at 14 µM]

[O]=[Mo](=[O])=[O]
inactive: activation [1] 0.58% [at 15.8 µM] | activity change, negative = cytotoxicity [2] -1.21% [at 15.8 µM] | activity, negative = inhibition [16] 8.42% [at 19 µM] | Potency [3] | viability change, negative = cytotoxic [4] 3.34% [at 19 µM] | activity change, negative = inhibition [5] 0.269% [at 23.6 µM] | viability change, negative = cytotoxic [6] -3.23% [at 19 µM] | activity change, negative = cytotoxicity [7] -0.0508% [at 19 µM] | activity, negative = inhibition [8] -9.59% [at 19 µM] | activation [9] -3.75% [at 19 µM] | activation [11] -6.48% [at 19 µM] | activity change, negative = cytotoxicity [12] -18.3% [at 15.8 µM] | activation (H2AX phosphorylation) [13] -3.3% [at 31.6 µM] | activation [14] -0.622% [at 15.8 µM] | activity change, negative = cytotoxicity [15] -2.98% [at 31.6 µM]

— PubChem BioAssay (Tox21)
